Shown are actives, neighbours in structure and some others; about 1.8% of the full set was active somewhere.
Granule exo inh: blocks lytic granule exocytosis | inhibition, % at 10 µM | AID 651702 | TALL-104 LAMP-1 surface exposure, flow cytometry; cells stimulated with thapsigargin and PMA | 360,000 compounds, 0.66% hits;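 active = inhibition above about 55%, limit read from the data; inconclusive = no clear call, values can overlap the other calls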
Myeloid diff 2: promotes myeloid progenitor differentiation; ER-HoxA9 myeloid progenitors, lysozyme-GFP differentiation, flow cytometry; calls only at 10 µM; 360,000 compounds, 1% hits; AID 624256;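 active = normalized GFP-positive differentiation at or above the plate's own cutoff, the solvent-only control mean plus 3 SD; inconclusive = no clear call, values can overlap the other calls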;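 also: cells exposed to compound for four days before flow analysis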
ABCB6 inh MLPCN: blocks the human ABCB6 transporter; K562-ABCB6 porphyrin accumulation, flow cytometry, 1 h; stronger effect = lower value; fluorescence ratio to DMSO, % at 10 µM; 360,000 compounds, 0.19% hits; Q9NP58;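 active = fluorescence ratio to DMSO below 75%, the collection mean minus 3 SD; inconclusive = too few cells collected in the well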;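 also: signal is porphyrin accumulated inside mitochondria; lower ratio means ABCB6 inhibition with less porphyrin fluorescence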
Target sequence (Q9NP58 whole entry, looked up): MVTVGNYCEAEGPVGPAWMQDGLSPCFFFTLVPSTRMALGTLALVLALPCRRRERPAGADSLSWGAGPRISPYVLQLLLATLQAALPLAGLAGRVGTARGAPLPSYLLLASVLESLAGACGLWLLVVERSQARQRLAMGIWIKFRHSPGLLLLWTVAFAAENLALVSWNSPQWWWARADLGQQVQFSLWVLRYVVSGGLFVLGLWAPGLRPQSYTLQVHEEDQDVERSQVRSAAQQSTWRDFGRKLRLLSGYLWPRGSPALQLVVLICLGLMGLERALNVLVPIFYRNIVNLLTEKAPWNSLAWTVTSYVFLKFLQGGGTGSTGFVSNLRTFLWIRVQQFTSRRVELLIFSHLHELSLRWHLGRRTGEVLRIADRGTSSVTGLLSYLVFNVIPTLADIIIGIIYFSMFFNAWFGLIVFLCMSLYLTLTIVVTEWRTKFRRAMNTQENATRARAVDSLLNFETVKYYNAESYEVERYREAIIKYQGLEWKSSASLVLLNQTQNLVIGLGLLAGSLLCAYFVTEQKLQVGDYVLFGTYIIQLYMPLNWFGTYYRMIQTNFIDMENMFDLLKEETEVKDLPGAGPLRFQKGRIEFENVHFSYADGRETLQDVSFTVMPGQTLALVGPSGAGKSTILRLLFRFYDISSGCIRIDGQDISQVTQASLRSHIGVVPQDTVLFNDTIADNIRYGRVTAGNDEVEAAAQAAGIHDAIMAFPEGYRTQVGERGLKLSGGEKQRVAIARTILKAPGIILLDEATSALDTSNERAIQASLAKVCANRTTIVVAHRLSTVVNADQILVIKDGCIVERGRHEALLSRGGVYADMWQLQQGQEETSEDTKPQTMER
Large screens that a line does not name were inactive.

Cc1c(C(=O)Nc2nccs2)oc2ccc(Br)cc12	none
O=C(O)c1ccc(CSc2n[nH]c(-c3ccco3)n2)cc1	none
O=C(NCCc1ccccn1)c1c(-c2ccccc2)sc2ccccc12	none
COc1ccccc1NC(=O)N(C)C[C@@H]1OCc2cnnn2CCCC(=O)N([C@@H](C)CO)C[C@H]1C	none
CCCOc1ccc(-c2nc(C#N)c(NCCCn3ccnc3)o2)cc1	none
Oc1ccccc1-c1nnc(COc2ccccc2)o1	none
CCc1ccc(CNC(=O)CCCC(=O)n2nc(C)c3ccccc32)cc1	none
COc1ccc(CC(=O)Nc2cc(S(=O)(=O)Nc3ccc(OC)cc3)ccc2OC)cc1	none
Cc1ccc(S(=O)(=O)N2[C@H](c3ccccc3)CC(=O)[C@@H]3CN(S(=O)(=O)c4ccccc4)[C@H](c4ccccc4)C[C@@H]32)cc1	none
CCC(C)NC(=O)c1c(N)n(/N=C/c2ccccn2)c2nc3ccccc3nc12 (centres undefined)	Granule exo inh 56
CC(C)(C)C1N=C(c2ccc3ccccc3c2)OC1=O (centres undefined)	Granule exo inh 64
CN(C)C(=O)COC(=O)c1ccccc1NC(=O)c1ccco1	Myeloid diff 2 active
COc1ccc(OC)c(S(=O)(=O)Oc2ccc(N)c3ccccc23)c1	Granule exo inh 75.3
O=C1CCCN1C(=O)COc1ccccc1[N+](=O)[O-]	none
O=C1NC(Cc2ccccc2)c2nc3cc(F)ccc3c(=O)n2-c2ncccc21 (centres undefined)	none
O=C1CCN(CCc2ccccc2)CCN1[C@H](CSc1ccccc1)c1ccccc1	none
CCn1c(SCC(=O)N2CCN(c3ccc(Cl)cc3)CC2)nc2ccccc2c1=O	none
COc1ccc2c(CN(Cc3ccccc3)Cc3ccccc3)cc(=O)oc2c1	none
CN(C)S(=O)(=O)c1ccc(-c2csc(N/N=C/c3ccco3)n2)cc1	Granule exo inh 101.7
COc1cc(OC)cc(-c2nnc(NC(=O)c3ccc4c(c3)OCCO4)o2)c1	none
Cc1ccc(-n2nc3c(N4CCC(C(=O)NCc5ccc(C)o5)CC4)nnc(C)c3c2C)cc1	none
CC[C@@H]1[C@H]2CCCC(=O)N3CC[C@@H](C[C@H]1O)[C@@H]23	none
O=C(COC(=O)CCc1ccccc1)NC1CCS(=O)(=O)C1 (centres undefined)	none
NS(=O)(=O)c1ccc(NC(=O)C2(c3ccccc3)CCCC2)cc1	none
Cc1c(NS(=O)(=O)c2cc(C(=O)NC(C)c3ccccc3)ccc2Cl)c(=O)n(-c2ccccc2)n1C (centres undefined)	none
CCOC(=O)c1c(NC(=O)c2ccccc2)sc2c(O)c(CN(CC)CC)ccc12	ABCB6 inh MLPCN 69
Cc1cc(C)c(C)c(S(=O)(=O)N2CCC(C(=O)NC3=NCCS3)CC2)c1C	none
COCCOC(=O)c1c(C)oc2ccc(OCc3ccccc3)cc12	none
COc1ccc(N/C=C/C(=O)c2ccc(OC)c(OC)c2)cc1	none
COC(=O)c1c(NC(=O)CCCC(=O)O)sc(C)c1C	none
N#Cc1ccccc1S(=O)(=O)N1CCN(C(=O)C2CC(=O)N(c3ccc4c(c3)OCCO4)C2)CC1 (centres undefined)	none
CC1(C)Cc2c(sc(NC(=O)COc3ccc(Cl)cc3)c2C#N)C(C)(C)N1	none
CC(C)CN(C(=O)CSc1nc2ccccc2o1)c1c(N)n(Cc2ccccc2)c(=O)[nH]c1=O	none
Cc1ccc2c(c1)c1c3n2CCN(C(=O)CCl)C3CCC1 (centres undefined)	none
Cc1c(NC(=O)C(C)OC(=O)c2cccs2)c(=O)n(-c2ccccc2)n1C (centres undefined)	none
O=C(CCc1nc2ccccc2c(=O)[nH]1)N1CCN(c2ccc(F)cc2)CC1	none
O=C(Nc1ccc2c(c1)nc1n2CCN(C2CCCCC2)C1)c1ccco1	none
CC(=O)N(C)c1ccc(NS(=O)(=O)c2cccc3nsnc23)cc1	none
CCOC(=O)c1[nH]c(C)c(C(=O)OCC(=O)N(C)C2CCS(=O)(=O)C2)c1C (centres undefined)	none
Cn1c(-c2ccccc2[N+](=O)[O-])[n+](C)c2ccccc21	Myeloid diff 2 active
C#CCSc1n[nH]c(-c2ccco2)n1	Myeloid diff 2 active
C=CCc1cccc2ccc(=O)oc12	Myeloid diff 2 active
CN(Cc1ccc(Br)cc1)C(=O)CCN1C(=O)c2cccc([N+](=O)[O-])c2C1=O	none
CC(C)(C)N1C(=O)[C@H]2[C@@H](c3ccc(Br)cc3)N3C(=O)N(c4cccc(Cl)c4)C(=O)[C@@]3(Cc3ccccc3)[C@H]2C1=O	none
COCCNC(=O)c1cc(-c2ccc(-c3ccccc3)cc2)nc2ccccc12	Myeloid diff 2 active
COCCNCC(=O)N1CCCCCC1	none
Cc1[nH]c2ccccc2c1/C=N/Nc1ccccc1[N+](=O)[O-]	none
CCOc1ccccc1N1CCN(C(=O)c2cc(-c3cccnc3)nc3c(Cl)cccc23)CC1	Myeloid diff 2 active
O=C(OCC(=O)N1CCCCCC1)c1cccc(Cl)c1	none
Cc1ccc(C(=O)N/C(=C\c2ccc(-c3ccccc3[N+](=O)[O-])o2)C(=O)NCCCN2CCOCC2)cc1	Granule exo inh 91
N#C/C(C(=O)NCc1ccccc1)=C1/N=C(NC(=O)c2ccco2)c2ccccc21	none
COc1ccc(S(=O)(=O)Nc2cc(C)c(O)cc2C(C)C)cc1	none
Cc1nn(CC(=O)NCc2ccc(OC(C)C)cc2)c(=O)c2cc(-c3ccccc3)nn12	none
COc1ccc(CCn2ccc(O)c(Cc3ccc(Cl)cc3)c2=O)cc1OC	Myeloid diff 2 active
COc1ccc(-n2nnnc2C(c2cccc(OC)c2OC)N2CCN(C/C=C/c3ccccc3)CC2)cc1 (centres undefined)	none
COc1ccc(S(=O)(=O)N(CC(=O)NCCSc2ccccn2)c2ccccc2)cc1	none
CCn1c(SCC(=O)NC2CCCC2)nnc1-c1cccnc1	none
CCOC(=O)c1ccccc1NC(=O)COC(=O)c1ccccc1C(=O)N(C)c1ccccc1	none
O=[N+]([O-])c1ccc(-c2ccc(/C=N/Nc3nc(NCc4ccccc4)nc(N4CCOCC4)n3)o2)cc1	Granule exo inh inconclusive, Myeloid diff 2 active
COc1ccc(Oc2c(OC)cc(NCc3ccc(CN)cc3)c3ncccc23)cc1	Myeloid diff 2 active
O=C(CSc1ccccc1)N1CCN(S(=O)(=O)c2ccccc2F)CC1	Myeloid diff 2 active
CSc1ccccc1-n1nnnc1SCC(=O)NCc1cccs1	none
COc1ccc(F)cc1-c1cc(C(=O)NCc2cccc(C(F)(F)F)c2)[nH]n1	none
CC(=O)N1CCC(C(=O)NCCOc2ccc(C)cc2)CC1	none
CCOC(=O)/C(=C/C=C1\Sc2cc(C)c(C)cc2N1CC)C(C)=O	Myeloid diff 2 active
O=C1C(=C(I)I)c2ccccc2-c2ccccc21	Granule exo inh 103.3, Myeloid diff 2 inconclusive
CCc1ccc(S(=O)(=O)Nc2ccc(O)c3c(=O)cc(-c4ccccc4Cl)oc23)cc1	Granule exo inh 76
[2H]C([2H])(CCOS(N)(=O)=O)c1ccccc1	none
O=c1cc(-c2ccc(O)cc2)oc2c1ccc1ccccc12	none
Cc1[nH]c2ccccc2c1/C=N/NC(=S)NC(C)C	Myeloid diff 2 active
CCN(C(=O)C1CCN(S(=O)(=O)c2ccc3c(c2)oc(=O)n3C)CC1)c1cccc(C)c1	Myeloid diff 2 active

Assay outcomes (PubChem BioAssay)
